From the supplement of paper PMC6609913
Counter-ions that a name gives are not always drawn. ± gives the standard deviation of the averaged measurements. The full ranking holds about 1,300 compounds; the median of “normalised cell viability” is about 1, and the lowest 2% start at about 0.15. The list comes from a sample in which the lowest values are over-represented; it also holds similar structures and randomly drawn compounds.

Tested on: V-C8 + BRCA2 (BRCA2-proficient hamster cells)
Experiment: normalised cell viability (fraction of plate median); higher = more viable cells (less toxic)
Details: 5 µM
In short: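 Hamster V-C8 cells lacking BRCA2 and V-C8 cells with BRCA2 restored were seeded in 96-well plates. Library drugs (10 mM DMSO stocks) were added 24 h later at 5 μM in 100 μl medium, next to DMSO control wells, for 3 days (screen 1) or 6 days (screen 2). Cell viability was read by resazurin assay, median-plate normalised (modified robust per cent of sample), and triplicate wells were averaged.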

SMILES	normalised cell viability (treatment time: 3 days)	normalised cell viability (treatment time: 6 days)
Clc1cnccn1 [2-Chloropyrazine]	1.02 ± 0.036	1.02 ± 0.071
CC1(C)OC(=O)NC1=O [Dimethadione]	1.08 ± 0.064	0.964 ± 0.043
CC(C)C(=O)c1c(C(C)C)nn2ccccc12 [Ibudilast]	0.987 ± 0.062	0.981 ± 0.061
CC(C)c1c(C(=O)Nc2ccccc2)c(-c2ccccc2)c(-c2ccc(F)cc2)n1CC[C@@H](O)C[C@@H](O)CC(=O)O [Atorvastatin]	0.701 ± 0.01	0.743 ± 0.017
O=C(Nc1cccc2c(=O)cc(-c3nnn[nH]3)oc12)c1ccc(OCCCCc2ccccc2)cc1 [Pranlukast]	1.06 ± 0.05	1.08 ± 0.049
Cc1ccc(Cl)c(Nc2ccccc2C(=O)O)c1Cl [Meclofenamic acid sodium salt monohydrate]	1.02 ± 0.068	1.08 ± 0.084
O=C(O[C@@H]1C[C@@H]2C[C@H]3C[C@H](C1)N2CC3=O)c1c[nH]c2ccccc12 [Dolasetron mesilate]	1.06 ± 0.19	1.02 ± 0.03
CN1[C@@H]2CC[C@H]1C[C@@H](OC(=O)c1c[nH]c3ccccc13)C2 [Tropisetron HCl]	1.05 ± 0.12	1.24 ± 0.074
CCCC1O[C@@H]2C[C@H]3[C@@H]4CCC5=CC(=O)C=C[C@]5(C)[C@H]4[C@@H](O)C[C@]3(C)[C@]2(C(=O)CO)O1 (some centres not stated) [Budesonide]	0.9516 ± 0.0071	0.936 ± 0.024
CC[C@H](c1ccc(O)cc1)[C@@H](CC)c1ccc(O)cc1 [Hexestrol]	0.9735 ± 0.0097	0.944 ± 0.19
O=S(=O)(O)CCS [Mesna]	1.06 ± 0.07	1.02 ± 0.024
O=C(OCCOCCO)c1ccccc1Nc1cccc(C(F)(F)F)c1 [Etofenamate]	0.988 ± 0.045	0.987 ± 0.061
Cc1cn[nH]c1 [Fomepizole]	1.07 ± 0.021	0.9639 ± 0.0076
CCN(CC)C(=O)C1(c2ccccc2)CC1CN (configuration not stated) [Milnacipran hydrochloride]	0.956 ± 0.095	0.937 ± 0.048
CC(=O)c1ccc(S(=O)(=O)NC(=O)NC2CCCCC2)cc1 [Acetohexamide]	1.22 ± 0.019	1.025 ± 0.0097
C[C@@H]1CN(c2c(F)c(N)c3c(=O)c(C(=O)O)cn(C4CC4)c3c2F)C[C@H](C)N1 [Sparfloxacin]	1.027 ± 0.009	1.05 ± 0.056
COC(=O)Nc1nc2cc(C(=O)c3cccs3)ccc2[nH]1 [Nocodazole]	0.143 ± 0.0097	0.132 ± 0.01
COC(=O)Nc1nc2cc(C(=O)c3ccccc3)ccc2[nH]1 [Mebendazole]	0.163 ± 0.013	0.151 ± 0.0072
CC(C)Cn1cnc2c(N)nc3ccccc3c21 [Imiquimod]	1.02 ± 0.042	1.019 ± 0.0077
COc1ccc2cc(CCC(C)=O)ccc2c1 [Nabumetone]	1.05 ± 0.12	1.02 ± 0.044
Nc1ccc(C(=O)NCC(=O)O)cc1 [Aminohippuric acid]	1.04 ± 0.027	1.11 ± 0.076
COC(=O)Nc1nc2cc(Sc3ccccc3)ccc2[nH]1 [Fenbendazole]	0.183 ± 0.0078	0.179 ± 0.017

SMILES	normalised cell viability (treatment time: 3 days)	normalised cell viability (treatment time: 6 days)
O=C(O)CCc1nc(-c2ccccc2)c(-c2ccccc2)o1 [Oxaprozin]	1.06 ± 0.11	1.12 ± 0.078
CCN(CC)CCOCCOC(=O)C1(c2ccccc2)CCCC1 [Carbetapentane citrate]	0.163 ± 0.0089	0.181 ± 0.0049
C=CCOC(Cn1ccnc1)c1ccc(Cl)cc1Cl (configuration not stated) [Enilconazole]	0.985 ± 0.021	1.04 ± 0.013
CCOC(=O)/C=C(C)/C=C/C=C(C)/C=C/c1c(C)cc(OC)c(C)c1C [Etretinate]	1.01 ± 0.043	1.13 ± 0.071
Nc1nc(NC2CC2)c2ncn([C@H]3C=C[C@@H](CO)C3)c2n1 [Abacavir Sulfate]	1.04 ± 0.02	1.07 ± 0.034
O=C(NCCO[N+](=O)[O-])c1cccnc1 [Nicorandil]	1.11 ± 0.072	1.11 ± 0.13
CC[C@H](C)C(=O)O[C@H]1C[C@H](O)C=C2C=C[C@H](C)[C@H](CC[C@@H](O)C[C@@H](O)CC(=O)O)[C@H]21 [Pravastatin]	0.969 ± 0.14	1.02 ± 0.089
CC(=O)N(CC(O)CN(C(C)=O)c1c(I)c(C(=O)NCC(O)CO)c(I)c(C(=O)NCC(O)CO)c1I)c1c(I)c(C(=O)NCC(O)CO)c(I)c(C(=O)NCC(O)CO)c1I (configuration not stated) [Iodixanol]	0.975 ± 0.053	1 ± 0.059
CN1C(C)(C)CCCC1(C)C [Pempidine tartrate]	1.1 ± 0.035	1.007 ± 0.0034
N=C(N)N/N=C/c1c(Cl)cccc1Cl [Guanabenz acetate]	1.1 ± 0.022	1.01 ± 0.082
O=C1Cc2cc(CCN3CCN(c4nsc5ccccc45)CC3)c(Cl)cc2N1 [Ziprasidone  Hydrochloride]	0.206 ± 0.016	0.23 ± 0.013
CN[C@@H]1[C@H](O[C@H]2[C@H](O[C@H]3[C@H](O)[C@@H](O)[C@H](NC(=N)N)[C@@H](O)[C@@H]3NC(=N)N)O[C@@H](C)[C@]2(O)CO)O[C@@H](CO)[C@H](O)[C@H]1O [Dihydrostreptomycin sulfate]	0.911 ± 0.07	0.983 ± 0.042
C[C@H]1O[C@H](O[C@H]2[C@H](O)[C@@H](O)[C@@H](O[C@H]3[C@H](O)[C@@H](O)C(O)O[C@@H]3CO)O[C@@H]2CO)[C@H](O)[C@@H](O)[C@@H]1N[C@H]1C=C(CO)[C@@H](O)[C@H](O)[C@H]1O (some centres not stated) [Acarbose]	0.928 ± 0.072	1.03 ± 0.056
CN[C@H](CC(C)C)C(=O)N[C@H]1C(=O)N[C@@H](CC(N)=O)C(=O)N[C@H]2C(=O)N[C@H]3C(=O)N[C@H](C(=O)N[C@H](C(=O)O)c4cc(O)cc(O)c4-c4cc3ccc4O)[C@H](O)c3ccc(c(Cl)c3)Oc3cc2cc(c3O[C@@H]2O[C@H](CO)[C@@H](O)[C@H](O)[C@H]2O[C@H]2C[C@](C)(N)[C@H](O)[C@H](C)O2)Oc2ccc(cc2Cl)[C@H]1O [Vancomycin hydrochloride]	0.177 ± 0.0067	0.17 ± 0.018
Clc1ccc(CO/N=C(\Cn2ccnc2)c2ccc(Cl)cc2Cl)c(Cl)c1 [Oxiconazole Nitrate]	1.07 ± 0.16	0.675 ± 0.12
CC(C(=O)O)c1ccc2c(c1)[nH]c1ccc(Cl)cc12 (configuration not stated) [Carprofen]	1.04 ± 0.11	1.04 ± 0.13
C[C@H]1c2cccc(O)c2C(=O)C2=C(O)[C@]3(O)C(=O)C(C(N)=O)=C(O)[C@@H](N(C)C)[C@@H]3[C@@H](O)[C@@H]21 [Doxycycline hydrochloride]	0.947 ± 0.025	0.982 ± 0.033
Clc1cc(Cl)c(OCC#CI)cc1Cl [Haloprogin]	0.278 ± 0.01	0.247 ± 0.048
CCC1(c2ccccc2)C(=O)NCNC1=O [Primidone]	0.947 ± 0.13	0.951 ± 0.1
Nc1c2ccccc2nc2ccccc12 [Aminacrine]	0.139 ± 0.0043	0.156 ± 0.024
CCc1cccc2c3c([nH]c12)C(CC)(CC(=O)O)OCC3 (configuration not stated) [Etodolac]	0.922 ± 0.034	1.04 ± 0.084
Nc1c2c(nc3ccccc13)CCCC2 [Tacrine hydrochloride]	0.905 ± 0.038	1.09 ± 0.014

SMILES	normalised cell viability (treatment time: 3 days)	normalised cell viability (treatment time: 6 days)
CC1CC(OC(=O)c2ccccc2O)CC(C)(C)C1 (configuration not stated) [Homosalate]	1.03 ± 0.04	1.02 ± 0.074
CC(C)(C)c1ccc(C(O)CCCN2CCC(C(O)(c3ccccc3)c3ccccc3)CC2)cc1 (configuration not stated) [Terfenadine]	0.118 ± 0.0067	0.103 ± 0.0052
C1CCC(C(CC2CCCCN2)C2CCCCC2)CC1 (configuration not stated) [Perhexiline maleate]	0.135 ± 0.0029	0.125 ± 0.015
c1ccc(-c2ccc(C(c3ccccc3)n3ccnc3)cc2)cc1 (configuration not stated) [Bifonazole]	0.951 ± 0.042	0.914 ± 0.066
C[C@H]1O[C@@H](O[C@H]2[C@@H](O)C[C@H](O[C@H]3[C@@H](O)C[C@H](O[C@H]4CC[C@@]5(C)[C@H](CC[C@@H]6[C@@H]5C[C@@H](O)[C@]5(C)[C@@H](C7=CC(=O)OC7)CC[C@]65O)C4)O[C@@H]3C)O[C@@H]2C)C[C@H](O)[C@@H]1O [Digoxin]	1.06 ± 0.036	1.07 ± 0.13
c1ccc2c(c1)CCCc1cc(NCCN3CCOCC3)nnc1-2	0.803 ± 0.038	0.87 ± 0.091
NS(=O)(=O)c1cc(C2(O)NC(=O)c3ccccc32)ccc1Cl (configuration not stated) [Chlorthalidone]	1.1 ± 0.018	1.03 ± 0.079
NCCNCCNCCNCCN [Tetraethylenepentamine pentahydrochloride]	0.972 ± 0.03	1.01 ± 0.024
C[n+]1ccccc1/C=N/O [Pralidoxime chloride]	0.99 ± 0.036	0.9475 ± 0.0081
N=C(N)NCC1COC2(CCCCC2)O1 (configuration not stated) [Guanadrel sulfate]	1.06 ± 0.038	1.03 ± 0.041
CN(C)CCC=C1c2ccccc2C=Cc2ccccc21 [Cyclobenzaprine hydrochloride]	1.06 ± 0.062	1.08 ± 0.034
NC12CC3CC(CC(C3)C1)C2 [Adamantamine fumarate]	0.885 ± 0.035	0.95 ± 0.053
O=C(Nc1ccc([N+](=O)[O-])cc1Cl)c1cc(Cl)ccc1O [Niclosamide]	0.139 ± 0.0082	0.127 ± 0.0065
O=C1[C@H](CC[C@H](O)c2ccc(F)cc2)[C@@H](c2ccc(O)cc2)N1c1ccc(F)cc1 [Ezetimibe]	1.03 ± 0.04	1.08 ± 0.054
CC[C@H](C)C(=O)O[C@H]1C[C@@H](C)C=C2C=C[C@H](C)[C@H](CC[C@@H]3C[C@@H](O)CC(=O)O3)[C@H]21 [Lovastatin]	0.19 ± 0.015	0.153 ± 0.019
CC(C)(C)NC(=O)[C@@H]1C[C@@H]2CCCC[C@@H]2CN1C[C@@H](O)[C@H](Cc1ccccc1)NC(=O)[C@H](CC(N)=O)NC(=O)c1ccc2ccccc2n1 [Saquinavir mesylate]	0.842 ± 0.061	0.952 ± 0.073
CCCCCNC(=N)N/N=C/c1c[nH]c2ccc(OC)cc12 [Tegaserod maleate]	0.1362 ± 0.0013	0.155 ± 0.022
CNC[C@H](O)[C@@H](O)[C@H](O)[C@H](O)CO [Meglumine]	0.938 ± 0.094	0.983 ± 0.037
CCOC(=O)OC(C)OC1=C(C(=O)Nc2ccccn2)N(C)S(=O)(=O)c2ccccc21 (configuration not stated) [Ampiroxicam]	1 ± 0.034	0.994 ± 0.079
CN1C(C(=O)Nc2ccccn2)=C(O)c2ccccc2S1(=O)=O [Piroxicam]	1.02 ± 0.032	1.05 ± 0.015
NCC[C@H](O)C(=O)N[C@@H]1C[C@H](N)[C@@H](O[C@H]2O[C@H](CN)[C@@H](O)[C@H](O)[C@H]2O)[C@H](O)[C@H]1O[C@H]1O[C@H](CO)[C@@H](O)[C@H](N)[C@H]1O [Amikacin hydrate]	0.584 ± 0.023	0.699 ± 0.089
OCCN1CCN(CCCN2c3ccccc3Sc3ccc(C(F)(F)F)cc32)CC1 [Fluphenazine dihydrochloride]	0.825 ± 0.062	0.662 ± 0.096
